Laboratory results taken from PMC4552634, “A New Set of Chemical Starting Points with Plasmodium falciparum Transmission-Blocking Potential for Antimalarial Drug Discovery” (PLoS ONE, 2015).
The campaign covered roughly 13,000 compounds. About 3,200 (25%) showed an effect of 50% or more. Some of the results follow.

tested on: P. falciparum stage V gametocytes; set-up: BacTiter-Glo ATP luminescence viability of purified stage V gametocytes in 384-well plates, per cent inhibition versus DMSO; conditions: 48 h, 5 µM; inhibitor

Compound	% Inhibition
Cn1cnc(CCNC(=O)c2cccc(-c3ccc(-c4nc5cc(F)ccc5[nH]4)cc3)c2)c1 [TCMDC-132492]	7.487%
COc1ccc(COc2c(OC)cc(Cc3cnc(N)nc3N)cc2OC)cc1 [TCMDC-138619]	7.542%
O=C(Nc1cccc(C(F)(F)F)c1)c1cccc2[nH]c(C(F)(F)F)nc12 [TCMDC-141579]	65%
COc1cc2nccc(Nc3cc(C)cc(O)c3)c2cc1OC.Cl [TCMDC-138196]	-1.594%
Cc1ccc(CN(Cc2ccc(C(=O)N(C)C)cc2)Cc2ccc3c(c2)OCCO3)cc1C [TCMDC-136617]	24.15%
CCC1CN2CCc3c([nH]c4ccccc34)C2CC1CC1=NCCc2c1[nH]c1ccccc21 (centres unmarked) [TCMDC-141998]	9.363%
COc1cc2c(cc1NS(=O)(=O)c1ccc(OCc3ccc(Br)cc3)cc1)CCN(C1CCC1)CC2 [TCMDC-136020]	14.15%
COc1cc2nc(NCCc3ccccc3)nc(NCc3ccc(C#N)cc3)c2cc1OC [TCMDC-135300]	97.53%
Cc1cccn2c(=O)c3cc(C(=O)NCCN4CCOCC4)c(=N)n(CCc4ccccc4)c3nc12 [TCMDC-124570]	5.032%
CN(C)C(CNc1ncnc2cc(Cl)ccc12)Cc1ccccc1 (stereo not drawn) [TCMDC-124600]	-0.01557%
Clc1ccc(OCCC2CCN(CCCCCCCN3CCC(CCOc4ccc(Cl)c(Cl)c4)CC3)CC2)cc1Cl [TCMDC-138967]	119.8%
N#CCCN1CCN(Cc2ccc(-c3cccc(-c4nc5ccc(F)cc5[nH]4)c3)cc2)CC1 [TCMDC-133845]	7.403%
CN1CCN(CCNc2c3ccccc3nc3ccc4ccccc4c23)CC1 [TCMDC-137724]	54.46%
C[C@H](Cc1ccc(OCCCCCCOc2ccccc2)cc1)NC[C@@H](O)c1cc(Br)no1 [TCMDC-131567]	65.38%
CC(=O)Nc1ccc(CN2Cc3ccc(NC(=O)Nc4ccc(Oc5ccccc5)cc4)cc3C2)s1 [TCMDC-141756]	-76.53%
CCOc1ccc(OCC(=O)Nc2nc(-c3ccc(OC)cc3)c(C)s2)cc1 [TCMDC-124322]	37.56%
Oc1c(C=Nn2cnnc2)sc2ccccc12 [TCMDC-125759]	-2.761%
CC1CCN(C(=O)C(Cc2c[nH]c3ccccc23)NS(=O)(=O)c2ccc(Cl)cc2)CC1 (centres unmarked) [TCMDC-124494]	54%
COc1cccc(NC(=O)Nc2ccc(Nc3nc(C)cc(N4CCCC4)n3)cc2)c1 [TCMDC-124957]	-12.57%
O=C(CC1SC(N2N=C(c3cccs3)CC2c2ccccc2)=NC1=O)Nc1ccccc1F (centres unmarked) [TCMDC-124761]	0.7985%
COc1ccc2cc(C(=O)Nc3ccc4c(c3)CCN(C3CCC3)CC4)ccc2c1 [TCMDC-136082]	-6.595%

Compound	% Inhibition
S=C(NCCCCCN1CCC(c2c[nH]c3ccccc23)CC1)Nc1ccc(Cl)c(Cl)c1 [TCMDC-139170]	-11.79%
O=C(Nc1cccc(-c2cccc(CN3CCCC3)c2)c1)c1ccc(Cl)cc1 [TCMDC-132654]	19.28%
CC1CCCN1Cc1cccc(-c2ccc(C(=O)NCCOc3ccccc3)s2)c1 (centres unmarked) [TCMDC-133066]	-6.821%
Cc1cc(NCCCOc2ccc(Cl)cc2)nc(NCc2ccccc2)n1 [TCMDC-137548]	-22.71%
COc1ccc2c(c1)CC1CN(CCCCNC(=O)c3ccc(NC(=O)c4cc(Cl)cc(Cl)c4)cc3)CCN1C2 (centres unmarked) [TCMDC-138223]	-15.2%
FC(F)(F)c1ccc2[nH]c(-c3cccc(-c4cccc(CNCc5cnn(-c6ccccc6)n5)c4)c3)nc2c1.O=C(O)C(F)(F)F [TCMDC-132966]	-44.07%
CCNC(=O)NC1CCN(Cc2c(-c3cccs3)nc3ccccc3c2C(=O)N[C@@H](C)C2CCCCC2)CC1 [TCMDC-141704]	101.3%
O=C(NC1CCN(c2ccnc3cc(Cl)ccc23)C1)c1ccc(C(F)(F)F)cc1 (centres unmarked) [TCMDC-133661]	38.8%
COc1ccc(Nc2ncc3c(-c4cccc(NC(=O)Cc5cccc(O)c5)c4)c[nH]c3n2)cc1OC [TCMDC-135247]	-20.67%
Cc1cc(N[C@@H](Cc2ccccc2)C(=O)NCc2cccc(F)c2)nc(NCCc2cccnc2)n1 [TCMDC-134817]	63.38%
Cc1[nH]nc2cc(Nc3nccc(Nc4ccc(Oc5ccccc5)cc4)n3)ccc12 [TCMDC-138573]	32.4%
COc1cc(NC(=O)CCCN2CCN(c3cccc(Cl)c3Cl)CC2)ccc1N1CCN(C(C)C)CC1 [TCMDC-136697]	87.5%
CC[C@H]1CN2CC[C@H]1C[C@H]2[C@H](O)c1cc(-c2ccc(F)cc2C)nc2ccc(OC)cc12 [TCMDC-141197]	26.99%
CC(=O)Nc1ccc(C(=O)NC2CCN(c3ccnc4cc(Cl)ccc34)CC2)cc1 [TCMDC-133572]	1.937%
O=C(NC1CC1)c1cnc(N2CCN(Cc3c(F)cccc3Cl)CC2)c(Cl)c1 [TCMDC-134607]	20.64%
O=C(Nc1ccc(Cl)cc1)c1ccc(CN2CCCN(Cc3cccc(Cl)c3)CC2)cc1 [TCMDC-136405]	70.05%
CCCCCCCCCn1c(NCc2cc(Cl)ccc2O)nc2ccccc21 [TCMDC-123817]	-10.34%
CN(Cc1ccc(NC(=O)CCC2CCN(C(=O)/C=C/c3ccc(Cl)c(Cl)c3)CC2)cc1)C1CCOCC1 [TCMDC-140515]	8.343%
O=C(/C=C/c1ccc(C(F)(F)F)cc1)NCCCCCN1CCN(C(=O)Nc2ccc(Cl)cc2)CC1 [TCMDC-136095]	-21.7%
Cc1ccc(CN2CCC(Oc3cccc(NC(=O)c4ccc(C(F)(F)F)cc4)c3)CC2)cc1 [TCMDC-133736]	-34.39%
